# Test results taken from PubChem BioAssay (EPA / NIEHS).
# “And” between values parts separate entries of the source, which are not always exact repeats. Identical values can stand only once. Records with an inconclusive call do not appear. Where a structure was tested more than once in an assay, its records may differ in their call. The source made the active and inactive calls. Rule for the calls, unless noted: active = hit-call score of the fitted dose curve at least 0.9, where 1 is the maximum; inactive = score below 0.9.
# How the values were obtained:
# [1] = biological target: Glucocorticoid receptor (Homo sapiens) (UniProt P04150); experiment: ATG_GR_TRANS: Attagene TRANS-FACTORIAL HepG2 Assay for human Glucocorticoid Receptor (GR) (AID 2282978; active = hit-call score of the fitted dose curve at least 0.9, where 1 is the maximum;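 note: activators score as hits since higher reporter transcript over DMSO is fitted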); settings: HepG2 Attagene TRANS GR reporter, mRNA transcription
# Sequence of Glucocorticoid receptor (Homo sapiens) (P04150 whole entry, looked up): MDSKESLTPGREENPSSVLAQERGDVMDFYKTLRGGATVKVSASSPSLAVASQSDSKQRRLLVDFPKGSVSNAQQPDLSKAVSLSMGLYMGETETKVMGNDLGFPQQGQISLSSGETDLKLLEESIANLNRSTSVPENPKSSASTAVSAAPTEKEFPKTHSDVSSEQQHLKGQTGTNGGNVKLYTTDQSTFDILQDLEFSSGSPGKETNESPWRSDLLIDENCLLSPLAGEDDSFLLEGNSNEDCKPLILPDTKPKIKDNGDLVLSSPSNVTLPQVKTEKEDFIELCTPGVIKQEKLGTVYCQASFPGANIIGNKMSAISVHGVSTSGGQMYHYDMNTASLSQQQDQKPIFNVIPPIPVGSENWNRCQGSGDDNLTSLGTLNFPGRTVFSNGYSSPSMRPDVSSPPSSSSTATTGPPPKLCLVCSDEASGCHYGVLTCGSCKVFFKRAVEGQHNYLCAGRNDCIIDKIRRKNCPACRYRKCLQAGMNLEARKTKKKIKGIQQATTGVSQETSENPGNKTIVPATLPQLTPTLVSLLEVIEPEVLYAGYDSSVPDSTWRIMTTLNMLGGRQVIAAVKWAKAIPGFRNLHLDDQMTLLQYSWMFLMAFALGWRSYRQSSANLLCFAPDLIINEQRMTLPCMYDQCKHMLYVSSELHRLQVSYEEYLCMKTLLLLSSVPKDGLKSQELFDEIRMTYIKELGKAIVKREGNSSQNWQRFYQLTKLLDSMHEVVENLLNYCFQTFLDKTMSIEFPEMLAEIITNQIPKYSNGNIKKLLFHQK
# Procedure, shortened: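 After 24 h incubation with test chemical, transfected HepG2 cells were lysed for RNA; reporter cDNA was amplified, FAM-labelled, HpaI-digested and sized on a capillary analyser. Signal gain relative to DMSO was scored.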
# [2] = biological target: human Peripheral-type Benzodiazepine Receptor (PBR), TSPO (gene 706) (UniProt P30536); experiment: NVS_MP_hPBR: NovaScreen (NVS) Membrane Protein Assay for human Peripheral-type Benzodiazepine Receptor (PBR) (AID 2283331; active = hit-call score of the fitted dose curve at least 0.9, where 1 is the maximum;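 note: hits reduce radioligand binding relative to DMSO baseline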)
# Sequence of human Peripheral-type Benzodiazepine Receptor (PBR), TSPO (gene 706) (P30536 whole entry, looked up): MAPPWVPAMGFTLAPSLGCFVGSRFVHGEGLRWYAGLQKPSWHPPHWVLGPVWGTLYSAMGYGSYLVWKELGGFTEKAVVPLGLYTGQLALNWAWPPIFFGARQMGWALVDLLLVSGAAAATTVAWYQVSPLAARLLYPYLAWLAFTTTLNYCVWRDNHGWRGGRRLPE
# Procedure, shortened: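 Human colonic cell membranes were incubated with test chemical for 1 hour; radioligand binding was measured by filter-based scintillation counting. Primary screen ran in duplicate at 25 uM, with actives followed in concentration series; loss of signal versus DMSO baseline.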
# [3] = biological target: Nucleoli Translocation, AR (gene 367) (UniProt P10275); experiment: UPITT_HCI_U2OS_AR_TIF2_Nucleoli_Antagonist: University of Pittsburgh U2OS Androgen Receptor-Transcriptional Intermediary Factor 2 (AR-TIF2) Antagonism High Content Imaging Assay for Nucleoli Translocation (AID 2283997; active = hit-call score of the fitted dose curve at least 0.9, where 1 is the maximum)
# Sequence of Nucleoli Translocation, AR (gene 367) (P10275 whole entry, looked up): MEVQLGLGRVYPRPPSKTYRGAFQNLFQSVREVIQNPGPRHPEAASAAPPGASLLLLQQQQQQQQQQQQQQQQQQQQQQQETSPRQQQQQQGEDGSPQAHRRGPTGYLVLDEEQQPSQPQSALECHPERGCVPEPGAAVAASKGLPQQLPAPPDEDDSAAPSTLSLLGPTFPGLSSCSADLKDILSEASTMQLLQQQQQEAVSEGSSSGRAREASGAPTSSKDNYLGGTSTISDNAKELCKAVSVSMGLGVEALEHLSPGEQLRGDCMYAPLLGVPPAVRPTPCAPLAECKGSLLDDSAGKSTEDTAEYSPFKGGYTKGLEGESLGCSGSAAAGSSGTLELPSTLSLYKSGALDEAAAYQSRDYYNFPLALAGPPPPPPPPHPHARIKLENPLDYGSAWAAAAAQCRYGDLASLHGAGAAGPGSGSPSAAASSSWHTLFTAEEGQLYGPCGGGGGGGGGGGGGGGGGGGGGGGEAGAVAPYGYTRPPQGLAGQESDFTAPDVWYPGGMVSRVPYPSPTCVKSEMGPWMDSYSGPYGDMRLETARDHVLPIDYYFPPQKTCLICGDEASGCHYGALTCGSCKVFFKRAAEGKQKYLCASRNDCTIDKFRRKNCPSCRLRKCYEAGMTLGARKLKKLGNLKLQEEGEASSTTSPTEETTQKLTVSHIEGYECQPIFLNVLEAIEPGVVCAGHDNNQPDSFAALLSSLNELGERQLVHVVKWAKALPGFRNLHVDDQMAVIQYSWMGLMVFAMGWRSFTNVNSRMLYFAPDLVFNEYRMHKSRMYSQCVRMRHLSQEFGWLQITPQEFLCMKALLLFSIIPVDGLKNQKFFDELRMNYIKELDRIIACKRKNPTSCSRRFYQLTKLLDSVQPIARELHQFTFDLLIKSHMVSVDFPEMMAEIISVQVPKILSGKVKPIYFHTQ
# Procedure, shortened: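 U2OS cells expressing RFP-tagged human AR and GFP-tagged TIF2 were imaged by high-content fluorescence microscopy for red AR signal in the nucleolar region. Compounds were screened at 20 uM final (0.2% DMSO), with activity fitted relative to DHT as baseline.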
# [4] = BSK_BT_PBMCCytotoxicity: PBMC Cytotoxicity Assessment in the BioMAP Diversity Plus: BT Assay (AID 2284225); settings: primary human B cells with PBMC;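 note: PBMC viability measured by Alamar Blue dye reduction fluorescence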
# Procedure, shortened: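 75,000 cells/well; cpd 1 h → SEB + TSST-1 (20 ng/mL final each) → 90 h → Alamar Blue 6 h → fluor. 546/580 nm. DMSO = neg. control/baseline.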
# [5] = read-out: Secreted IgG (sIgG), gene 3500; experiment: BSK_BT_sIgG: BioMAP Diversity Plus: BT Assay for Secreted IgG (sIgG) Biomarker Activity (AID 2284226); settings: primary human B cells with PBMC
# Procedure, shortened: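 Secreted IgG from a human primary B cell–PBMC co-culture was measured by ELISA 24 hours after dosing, with DMSO defining baseline activity.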
# [6] = read-out: Tumor necrosis factor (Homo sapiens) (UniProt P01375); experiment: BSK_BT_xTNFa: BioMAP Diversity Plus: BT Assay for Tumor necrosis factor alpha (TNF-alpha) Biomarker Activity (AID 2284230); settings: primary human B cells with PBMC
# Procedure, shortened: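 B cells with PBMC in co-culture, dosed and sampled at 24 h; secreted TNF-alpha measured by Luminex xMAP bead assay. Activity fitted in the gain direction against DMSO as negative control and baseline.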
# [7] = read-out: Vascular cell adhesion molecule 1 (VCAM1), VCAM1 (gene 7412); experiment: BSK_MyoF_VCAM1: BioMAP Diversity Plus: MyoF Assay for Vascular cell adhesion molecule 1 (VCAM1) Biomarker Activity (AID 2284231); settings: primary human lung fibroblasts
# Procedure, shortened: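 ELISA read-out of VCAM-1 on human lung fibroblasts 24 h after chemical treatment, with positive-direction curve fitting relative to DMSO controls. Parallel cultures were stained with sulforhodamine B for total protein to flag overt cytotoxicity.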
# [8] = read-out: Collagen I, COL1A1 (gene 1277); experiment: BSK_MyoF_CollagenI: BioMAP Diversity Plus: MyoF Assay for Collagen I Biomarker Activity (AID 2284238); settings: primary human lung fibroblasts
# Procedure, shortened: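 Lung fibroblasts (human primary) dosed, 24 h; Collagen I by ELISA; positive-direction fit vs DMSO control. Parallel SRB total-protein staining (0.1% SRB, 10% TCA fixation, 560 nm) flags overt cytotoxicity.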
# [9] = read-out: Collagen III, COL3A1 (gene 1281); experiment: BSK_MyoF_CollagenIII: BioMAP Diversity Plus: MyoF Assay for Collagen III Biomarker Activity (AID 2284239); settings: primary human lung fibroblasts
# Procedure, shortened: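 ELISA read-out of collagen III from human lung fibroblasts after 24 h of chemical treatment. The DMSO control served as negative control and baseline, with values fitted in the positive direction.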
# [10] = read-out: Interleukin 17F (IL17F), IL17F (gene 112744); experiment: BSK_BT_xIL17F: BioMAP Diversity Plus: BT Assay for Interleukin 17F (IL17F) Biomarker Activity (AID 2284243); settings: primary human B cells with PBMC
# Procedure, shortened: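 Compound was added to co-cultures of human B cells and PBMC. After 24 hours, IL-17F released into the medium was measured with LumineX xMAP technology. Responses were then fitted upward relative to DMSO.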
# [11] = read-out: Actin alpha 1 (ACTA1), ACTA1 (gene 58); experiment: BSK_MyoF_ACTA1: BioMAP Diversity Plus: MyoF Assay for Actin alpha 1 (ACTA1) Biomarker Activity (AID 2284244); settings: primary human lung fibroblasts
# Procedure, shortened: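 Measured by ELISA: alpha-smooth muscle actin in human primary lung fibroblasts 24 h after dosing, with DMSO as baseline and upward signal change as the fitted direction.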
# [12] = read-out: Interleukin 2 (IL2), IL2 (gene 3558); experiment: BSK_BT_xIL2: BioMAP Diversity Plus: BT Assay for Interleukin 2 (IL2) Biomarker Activity (AID 2284245); settings: primary human B cells with PBMC
# Procedure, shortened: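 Secreted interleukin-2 from human B cell/PBMC co-cultures, measured 24 h post-dosing by Luminex multiplex immunoassay. Upward-direction curve fitting against DMSO baseline.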
# [13] = read-out: Basic fibroblast growth factor (bFGF), FGF2 (gene 2247); experiment: BSK_MyoF_bFGF: BioMAP Diversity Plus: MyoF Assay for Basic fibroblast growth factor (bFGF) Biomarker Activity (AID 2284246); settings: primary human lung fibroblasts
# Procedure, shortened: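 In this multiplexed cell system, lung fibroblasts (human primary) receive test chemical for 24 h before ELISA detection of bFGF; DMSO defines baseline and the analysis direction is positive.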
# [14] = read-out: Interleukin-8 (IL8), CXCL8 (gene 3576); experiment: BSK_MyoF_IL8: BioMAP Diversity Plus: MyoF Assay for Interleukin-8 (IL8) Biomarker Activity (AID 2284261); settings: primary human lung fibroblasts
# Procedure, shortened: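 IL-8 levels were measured by ELISA in human lung fibroblasts harvested 24 h after compound addition. Responses were analysed as gain of signal over the DMSO baseline.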
# [15] = read-out: Decorin, DCN (gene 1634); experiment: BSK_MyoF_Decorin: BioMAP Diversity Plus: MyoF Assay for Decorin Biomarker Activity (AID 2284265); settings: primary human lung fibroblasts
# Procedure, shortened: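 Compound is added to lung fibroblast cultures; cells incubate 24 h; decorin is then measured by ELISA; the response is analysed upward against DMSO controls.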
# [16] = BSK_MyoF_SRB: Viability Assessment in the BioMAP Diversity Plus: MyoF Assay (AID 2284267); settings: primary human lung fibroblasts;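 note: total protein by SRB absorbance in parallel cultures as cytotoxicity measure; cells assessed 24 h after compound addition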
# Procedure, shortened: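 Cytotoxicity in primary human lung fibroblasts is gauged by SRB total-protein staining 24 h after dosing, with DMSO as the negative control.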
# [17] = biological target: Retinoic acid receptor RXR-alpha (Homo sapiens) (UniProt P19793); experiment: OT_NURR1_NURR1RXRa_1440: Odyssey Thera (OT) 24-hour HEK293T Protein Complementation Assay for Nurr1/retinoid X receptor (RXR) (AID 2283386; active = hit-call score of the fitted dose curve at least 0.9, where 1 is the maximum)
# Sequence of Retinoic acid receptor RXR-alpha (Homo sapiens) (P19793 whole entry, looked up): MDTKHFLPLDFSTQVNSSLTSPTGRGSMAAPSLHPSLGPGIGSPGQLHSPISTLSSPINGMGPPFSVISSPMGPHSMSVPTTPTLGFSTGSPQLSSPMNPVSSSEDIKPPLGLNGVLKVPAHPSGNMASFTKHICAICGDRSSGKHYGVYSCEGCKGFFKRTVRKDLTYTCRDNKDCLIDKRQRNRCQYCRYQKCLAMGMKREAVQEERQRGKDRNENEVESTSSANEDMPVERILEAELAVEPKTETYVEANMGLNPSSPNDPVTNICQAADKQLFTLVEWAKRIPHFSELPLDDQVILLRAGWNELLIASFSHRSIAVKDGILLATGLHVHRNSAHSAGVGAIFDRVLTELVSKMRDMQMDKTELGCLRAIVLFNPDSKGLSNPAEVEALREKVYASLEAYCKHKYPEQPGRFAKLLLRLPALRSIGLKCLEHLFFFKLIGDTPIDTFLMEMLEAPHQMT
# Procedure, shortened: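 Measured as fluorescence from a reconstituted split reporter, this 24 h HEK293T complementation assay scores compound-induced gain of Nurr1/RXRα association relative to DMSO.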
# [18] = biological target: Retinoic acid receptor alpha (Homo sapiens) (UniProt P10276); experiment: ATG_DR5_RAR_CIS: Attagene CIS-FACTORIAL HepG2 Assay for human Retinoic Acid Receptor Alpha (RARE), DR5 submotif (AID 2282934); settings: HepG2 Attagene cis-factorial RARE DR5 reporter, mRNA; actives raise or lower the signal
# Sequence of Retinoic acid receptor alpha (Homo sapiens) (P10276 whole entry, looked up): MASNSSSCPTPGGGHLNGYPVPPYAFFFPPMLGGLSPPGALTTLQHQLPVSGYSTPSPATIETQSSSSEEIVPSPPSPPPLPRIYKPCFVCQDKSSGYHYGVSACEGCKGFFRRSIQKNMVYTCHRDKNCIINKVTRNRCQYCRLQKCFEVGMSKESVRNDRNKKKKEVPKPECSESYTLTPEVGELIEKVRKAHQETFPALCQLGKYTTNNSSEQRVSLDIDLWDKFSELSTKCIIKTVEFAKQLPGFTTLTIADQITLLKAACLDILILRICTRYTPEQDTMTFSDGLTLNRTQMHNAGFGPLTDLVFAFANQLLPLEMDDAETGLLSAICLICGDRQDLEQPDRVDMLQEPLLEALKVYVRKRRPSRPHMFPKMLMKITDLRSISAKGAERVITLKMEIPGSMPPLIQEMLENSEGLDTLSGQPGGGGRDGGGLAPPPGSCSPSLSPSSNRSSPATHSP
# Procedure, shortened: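 Transfected HepG2 reporter cells are exposed to chemicals for 24 h. Then RNA is extracted and the DR5 element reporter transcript is measured by RT-PCR and capillary electrophoresis, with bidirectional curve fitting relative to DMSO.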
# [19] = biological target: human Tyrosine Protein Kinase Receptor Tie-2 (Tie2), TEK (gene 7010) (UniProt Q02763); experiment: NVS_ENZ_hTie2: NovaScreen (NVS) Enzymatic Assay for human Tyrosine Protein Kinase Receptor Tie-2 (Tie2) (AID 2283225; active = hit-call score of the fitted dose curve at least 0.9, where 1 is the maximum)
# Sequence of human Tyrosine Protein Kinase Receptor Tie-2 (Tie2), TEK (gene 7010) (Q02763 whole entry, looked up): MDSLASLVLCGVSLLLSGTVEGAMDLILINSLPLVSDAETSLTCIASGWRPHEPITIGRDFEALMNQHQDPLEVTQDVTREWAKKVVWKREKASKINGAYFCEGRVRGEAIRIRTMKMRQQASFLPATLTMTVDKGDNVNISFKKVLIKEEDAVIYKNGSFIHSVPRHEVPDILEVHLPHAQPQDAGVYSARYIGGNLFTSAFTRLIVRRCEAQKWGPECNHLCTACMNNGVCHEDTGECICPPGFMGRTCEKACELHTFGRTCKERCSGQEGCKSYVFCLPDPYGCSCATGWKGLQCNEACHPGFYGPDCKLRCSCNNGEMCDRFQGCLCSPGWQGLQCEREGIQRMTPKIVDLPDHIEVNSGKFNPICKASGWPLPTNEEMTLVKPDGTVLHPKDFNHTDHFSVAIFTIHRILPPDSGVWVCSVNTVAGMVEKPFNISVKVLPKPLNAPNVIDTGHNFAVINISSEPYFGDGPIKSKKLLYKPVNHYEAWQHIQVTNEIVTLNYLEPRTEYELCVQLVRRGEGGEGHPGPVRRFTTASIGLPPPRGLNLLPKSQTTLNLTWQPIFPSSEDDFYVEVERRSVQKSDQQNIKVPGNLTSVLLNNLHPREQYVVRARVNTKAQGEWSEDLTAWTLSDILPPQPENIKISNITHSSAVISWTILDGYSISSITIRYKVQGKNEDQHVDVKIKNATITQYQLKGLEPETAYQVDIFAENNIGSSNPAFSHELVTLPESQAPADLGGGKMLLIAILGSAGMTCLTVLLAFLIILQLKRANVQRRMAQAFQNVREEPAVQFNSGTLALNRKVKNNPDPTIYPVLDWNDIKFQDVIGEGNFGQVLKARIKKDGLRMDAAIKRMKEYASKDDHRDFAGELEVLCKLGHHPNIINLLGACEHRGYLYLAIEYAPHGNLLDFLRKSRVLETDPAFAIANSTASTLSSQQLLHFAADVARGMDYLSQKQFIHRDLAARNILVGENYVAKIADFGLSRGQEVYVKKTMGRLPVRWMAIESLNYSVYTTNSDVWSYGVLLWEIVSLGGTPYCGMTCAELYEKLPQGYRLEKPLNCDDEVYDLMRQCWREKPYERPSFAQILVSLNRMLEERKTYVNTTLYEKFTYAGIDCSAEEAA
# Procedure, shortened: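 Recombinant human Tie2 kinase activity was read cell-free by fluorescence with electrophoretic mobility shift, 1 hour after dosing. The screen used 25 uM in duplicate, then concentration-response up to 50 uM. Signal loss was scored against DMSO.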
# [20] = biological target: human CYP4F12, CYP4F12 (gene 66002) (UniProt Q9HCS2); experiment: NVS_ADME_hCYP4F12: NovaScreen (NVS) CYP450-related Enzyme Activity (ADME) Assay for human CYP4F12 (AID 2283111; active = hit-call score of the fitted dose curve at least 0.9, where 1 is the maximum)
# Sequence of human CYP4F12, CYP4F12 (gene 66002) (Q9HCS2 whole entry, looked up): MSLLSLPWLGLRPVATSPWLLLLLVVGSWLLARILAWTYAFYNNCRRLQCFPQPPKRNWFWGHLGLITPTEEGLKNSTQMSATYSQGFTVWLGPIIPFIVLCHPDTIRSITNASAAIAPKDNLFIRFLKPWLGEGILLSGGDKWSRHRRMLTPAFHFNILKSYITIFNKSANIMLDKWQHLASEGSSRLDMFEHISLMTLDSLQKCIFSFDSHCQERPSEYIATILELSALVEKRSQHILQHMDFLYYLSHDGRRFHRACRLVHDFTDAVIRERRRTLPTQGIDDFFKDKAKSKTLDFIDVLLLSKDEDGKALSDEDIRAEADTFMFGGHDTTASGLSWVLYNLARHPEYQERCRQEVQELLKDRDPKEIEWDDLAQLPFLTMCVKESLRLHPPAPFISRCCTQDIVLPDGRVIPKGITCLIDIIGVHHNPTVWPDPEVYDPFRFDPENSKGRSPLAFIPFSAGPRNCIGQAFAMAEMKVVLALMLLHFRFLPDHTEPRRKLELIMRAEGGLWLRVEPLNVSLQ
# Procedure, shortened: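 Cell-free fluorescence assay of recombinant human CYP4F12 activity on a specific substrate, read 0.5 h after dosing. Primary screen in duplicate at 10 uM, then concentration series for actives; loss of signal fitted against acetonitrile negative control.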
# Sequence of Tumor necrosis factor (Homo sapiens) (P01375 whole entry, looked up): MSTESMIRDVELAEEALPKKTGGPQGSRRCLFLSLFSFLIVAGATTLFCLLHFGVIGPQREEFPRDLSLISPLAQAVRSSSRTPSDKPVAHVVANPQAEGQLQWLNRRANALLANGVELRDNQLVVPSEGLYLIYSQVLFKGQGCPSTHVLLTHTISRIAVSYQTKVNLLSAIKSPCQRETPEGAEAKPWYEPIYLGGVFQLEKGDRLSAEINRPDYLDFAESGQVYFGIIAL
compound,measurement,setting,value
CC1(C)[C@H](C(=O)O[C@H](C#N)c2cccc(Oc3ccccc3)c2)[C@@H]1C=C(Br)Br,outcome,[1],inactive
same,AC50,[2],10.1 µM (active)
same,outcome,[2],inactive
same,outcome,[3],inactive
same,outcome,[4],inactive
same,AC50,[5],23.2 µM (active) and 29.8 µM (active)
same,outcome,[6],inactive
same,outcome,[7],inactive
same,outcome,[8],inactive
same,outcome,[9],inactive
same,AC50,[10],28.7 µM (active) and 20 µM (active)
same,outcome,[11],inactive
same,AC50,[12],29.1 µM (active) and 20 µM (active)
same,outcome,[13],inactive
same,outcome,[14],inactive
same,outcome,[15],inactive
same,outcome,[16],inactive
Nc1ccccc1,outcome,[17],inactive
O=C(NCNC(=O)NC1C(=O)NC(=O)N1CO)NC1C(=O)NC(=O)N1CO (stereo not drawn),outcome,[18],inactive
same,AC50,[17],78 µM (active)
same,AC50,[3],50 µM (active)
CC(=O)c1cc2c(cc1C)C(C)(C)C(C)CC2(C)C (stereo not drawn),outcome,[17],inactive
CCc1cc(C)cc(CC)c1-c1c(OC(=O)C(C)(C)C)n2n(c1=O)CCOCC2,outcome,[2],inactive
same,outcome,[4],inactive
same,outcome,[5],inactive
same,outcome,[6],inactive
same,outcome,[7],inactive
same,outcome,[8],inactive
same,outcome,[9],inactive
same,outcome,[10],inactive
same,AC50,[11],20 µM (active)
same,outcome,[12],inactive
same,outcome,[13],inactive
same,outcome,[14],inactive
same,outcome,[15],inactive
same,outcome,[16],inactive
C=COCCCl,outcome,[3],inactive
O=C1C=CC(=O)C=C1,AC50,[4],17.3 µM (active) and 27.7 µM (active)
same,AC50,[5],10.9 µM (active) and 28 µM (active)
same,AC50,[6],24 µM (active) and 33.1 µM (active)
same,AC50,[7],34 µM (active) and 29.6 µM (active)
same,AC50,[8],31.8 µM (active) and 25.3 µM (active)
same,AC50,[9],32.2 µM (active) and 20 µM (active)
same,AC50,[10],29.2 µM (active)
same,AC50,[11],30.9 µM (active) and 20 µM (active)
same,AC50,[12],26.3 µM (active) and 32 µM (active)
same,AC50,[13],34.7 µM (active) and 30.6 µM (active)
same,AC50,[14],9.01 µM (active) and 4.78 µM (active)
same,outcome,[15],inactive
same,AC50,[16],30.6 µM (active) and 29 µM (active)
Cc1ccc(C)c2ccccc12,outcome,[3],inactive
CC1(C)CC(=O)CC(C)(C)N1[O],outcome,[18],inactive
COC(C)(C)CCC[C@H](C)C/C=C/C(C)=C/C(=O)OC(C)C,AC50,[2],25 µM (active)
same,AC50,[4],20 µM (active)
same,AC50,[5],13.4 µM (active)
same,AC50,[6],32.5 µM (active)
same,AC50,[7],27.1 µM (active)
same,outcome,[8],inactive
same,outcome,[9],inactive
same,AC50,[10],24.4 µM (active)
same,AC50,[11],30.9 µM (active)
same,AC50,[12],28.4 µM (active)
same,outcome,[13],inactive
same,outcome,[14],inactive
same,outcome,[15],inactive
same,outcome,[16],inactive
O=[N+]([O-])c1ccc(Cl)cc1,outcome,[1],inactive
same,outcome,[19],inactive
same,outcome,[17],inactive
CCOC(=O)COc1ccc(Cl)cc1Cl,outcome,[1],inactive
same,outcome,[17],inactive
Cc1ccccc1CCl,outcome,[18],inactive
same,outcome,[1],inactive
CCOC(=O)N(C)N=O,outcome,[18],inactive
O=c1c2ccccc2c(=O)c2c1cc(Cl)c1[nH]c3c([nH]c12)c(Cl)cc1c(=O)c2ccccc2c(=O)c13,outcome,[4],inactive
same,outcome,[5],inactive
same,outcome,[6],inactive
same,outcome,[7],inactive
same,outcome,[8],inactive
same,outcome,[9],inactive
same,outcome,[10],inactive
same,outcome,[11],inactive
same,outcome,[12],inactive
same,outcome,[13],inactive
same,outcome,[14],inactive
same,outcome,[15],inactive
same,outcome,[16],inactive
Nc1c(Cl)c(Cl)c(Cl)c(Cl)c1Cl,outcome,[18],inactive
CN1C[C@H](C(=O)N[C@]2(C)O[C@@]3(O)[C@@H]4CCCN4C(=O)[C@H](Cc4ccccc4)N3C2=O)C=C2c3cccc4[nH]cc(c34)C[C@H]21,outcome,[1],inactive
NC(=O)c1nc(-c2cccc(-c3cc(F)ccc3OCC(F)(F)C(F)(F)F)c2)n[nH]1,outcome,[20],inactive
CCCCCCCCCC(=O)O,AC50,[20],2.83 µM (active)
N#CSCSc1nc2ccccc2s1,outcome,[19],inactive
Cc1nc(-c2ccc3c(c2)CCN(CCC2CCC(NC(=O)/C=C/c4ccc(F)cc4)CC2)CC3)no1 (stereo not drawn),outcome,[20],inactive
same,AC50,[19],16.2 µM (active)
CC1(C)C(=O)N(Br)C(=O)N1Br,AC50,[20],2.18 µM (active)
CC(C)(c1ccc(O)cc1)c1ccc(O)cc1,AC50,[20],4.07 µM (active)
same,outcome,[19],inactive
CCCCCCCCCCCCCC[P+](CCCC)(CCCC)CCCC,AC50,[19],15.3 µM (active)
